Most compounds without a hit are left out; they make up all but 8.1% or so of the library.
PINK1 expr mod – A Quantitative High throughput Screen to Identify Chemical Modulators of PINK1 Expression; 410,000 tested, 0.2% active; Potency, µM (highest dose often 76.6 µM), hits mostly activators; PINK1 immunofluorescence, high-content cytometry, 24 h; active means well fitted activation curve with a large enough effect; inconclusive means small, poorly fitted or top-dose-only effect; cell line not stated here; further: nearly all actives have a fitted effect of over 65% in size
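Decision-based qHTS: stable cells, 24 h exposure to five compound concentrations, CCCP as control. Fixed cells stained for PINK1 plus nuclear, mitochondrial and cell markers, cytometer read.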
Sfp inh – qHTS Assay for Inhibitors of Bacillus subtilis Sfp phosphopantetheinyl transferase (PPTase). Potency, µM, usual class: inhibitors. 310,000 tested, 3.5% active. Biochemical Sfp PPTase activity, qHTS;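 further: the enzyme is Sfp with the accession as filed and its product quenches rhodamine fluorescence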
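Reaction rates are the 30-min fluorescence difference (ex 525, em 598 nm) in wells containing 15 nM Sfp, 5 uM rhodamine-CoA and 12.5 uM BHQ-2-YbbR at pH 7.6 with 10 mM MgCl2.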
Gal4-VP16 FLuc – VP16 counterscreen qHTS for inhibitors of ROR gamma transcriptional activity | 310,000 tested, 3.5% active | Potency, µM (top dose mostly 53.6 µM), actives largely listed as inhibitors | Drosophila S2 Gal4-VP16 UAS-luciferase, luminescence, 20 h;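 further: Gal4-VP16 expression switched on by copper sulfate through the metallothionein promoter; nearly all actives have a fitted effect of over 50% in size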
Epigenetic reg – Quantitative High-Throughput Screen for Regulators of Epigenetic Control; murine LDR cells, GFP reporter derepression, 30 h; Potency, µM (highest dose often 53.9 µM), actives largely listed as activators; 280,000 tested, 0.2% active; AID 1865, 2009; further: nearly all actives have a fitted effect of over 60% in size
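Murine LDR cells bearing a silenced CMV-driven GFP reporter were exposed to compound for 30 h at 37 C. After PBS washes, GFP-positive cells (20-120 um objects) counted by laser-scanning microplate cytometry.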
ClpP mod – qHTS Assay for Activators of ClpP; ATP-dependent Clp protease proteolytic subunit (Bacillus subtilis (strain 168)), P80244; purified B. subtilis ClpP, FRET peptide cleavage, 20 min; Potency, µM (doses to about 57.5 µM); 340,000 tested, 1.9% active; active means well fitted falling curve with a large enough effect; inconclusive means small, poorly fitted or top-dose-only effect; inactive means no such curve, though single readings can be large or run the other way; further: the source files actives as falling curves though it sought activators and does not explain the sign; nearly all actives have a fitted effect of over 65% in size
Target sequence (P80244 whole entry, looked up): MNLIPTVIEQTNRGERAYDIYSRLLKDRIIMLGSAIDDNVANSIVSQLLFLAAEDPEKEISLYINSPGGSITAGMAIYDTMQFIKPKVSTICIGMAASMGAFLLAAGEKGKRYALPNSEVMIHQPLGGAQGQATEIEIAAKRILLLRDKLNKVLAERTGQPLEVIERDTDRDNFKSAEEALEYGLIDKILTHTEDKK
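FRET quenching reversal measured ClpP activation: 10 microg/mL B. subtilis ClpP at pH 8 with the FRET-FV decapeptide, read at 430 nm after 320 nm excitation. The 20-min minus 0-min signal was scaled between DMSO/no-enzyme wells and ADEP (5.8 microM final).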
RORg inh – qHTS for inhibitors of ROR gamma transcriptional activity; Nuclear receptor ROR-gamma (Mus musculus), P51450; Drosophila S2 Gal4-RORgamma UAS-luciferase reporter, 20 h; Potency, µM (series often up to 53.6 µM), actives largely listed as inhibitors; 310,000 tested, 5.4% active; AID 2551, 2010; further: nearly all actives have a fitted effect of over 60% in size
Target sequence (P51450 whole entry, looked up, the tested form may be a part): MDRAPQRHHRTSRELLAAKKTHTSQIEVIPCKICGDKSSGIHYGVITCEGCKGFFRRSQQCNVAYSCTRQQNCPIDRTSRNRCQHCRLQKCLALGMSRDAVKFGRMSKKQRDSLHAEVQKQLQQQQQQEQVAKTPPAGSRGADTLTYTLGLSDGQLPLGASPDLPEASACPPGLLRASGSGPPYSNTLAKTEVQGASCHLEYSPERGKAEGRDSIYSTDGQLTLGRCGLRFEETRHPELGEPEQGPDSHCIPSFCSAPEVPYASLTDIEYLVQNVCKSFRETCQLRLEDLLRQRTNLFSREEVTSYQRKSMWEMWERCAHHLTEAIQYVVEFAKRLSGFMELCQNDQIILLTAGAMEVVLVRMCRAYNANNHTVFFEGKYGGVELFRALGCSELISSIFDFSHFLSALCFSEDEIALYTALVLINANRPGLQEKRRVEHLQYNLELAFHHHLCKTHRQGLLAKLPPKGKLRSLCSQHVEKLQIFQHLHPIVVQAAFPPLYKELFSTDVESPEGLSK
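Read-out: Photinus luciferase luminescence; inhibitors lower reporter signal. Insect Schneider cells with Gal4-ROR gamma fusion under metallothionein promoter, UAS reporter; 700 uM final copper sulfate induction, 20 hr, ambient temperature.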
Numbers stand for hits; 0 = inactive; ? = inconclusive; - = no result given; [ ] = remark or other dose. Unless noted, the call rests on the fitted dose curve; in most records, active means well fitted curve in the direction sought with a large enough effect; inconclusive means small, poorly fitted or top-dose-only effect, or another doubt; inactive means no such curve, though single readings can be large; an effect the other way counts as inactive or inconclusive.

SMILES	PINK1 expr mod	Sfp inh	Gal4-VP16 FLuc	Epigenetic reg	ClpP mod	RORg inh
CCNC(=S)N(Cc1cc2cc(C)ccc2[nH]c1=O)C1CCCC1	0	56µM	?	0	0	0
Cc1ccc(-c2noc(CN(C3CCCCC3)S(=O)(=O)c3ccc(F)cc3)n2)cc1	0	-	-	0	0	-
Cc1cc(C(=O)N/N=C/c2ccc3ccccc3c2)n[nH]1	0	0	0	-	0	0
Cc1ccccc1NC(NC(=O)c1cccs1)C(Cl)(Cl)Cl (centres undefined)	0	0	0	0	25µM	?
Cc1ccc2nc(Cl)c(/C=N/Nc3ccc(C(=O)O)cc3)cc2c1	0	0	7.08µM	0	0	3.16µM
Oc1c(C(Nc2ccccn2)c2ccccc2F)ccc2cccnc12 (centres undefined)	0	-	-	0	0	-
O=C(Nc1nc2ccccc2[nH]1)c1cccs1	0	0	13µM	0	0	5µM
CC(C)CC1(C)N=C(c2ccccc2)C(=S)N1 (centres undefined)	0	0	2.8µM	0	-	2.8µM
CC(=O)N(c1ccccc1)C1CCCC1	0	0	0	0	0	0
Oc1ccc(-c2csc(-c3ccccc3)n2)cc1O	0	56.2µM	?	0	0	0
COc1ccc(NC(=S)N(CCc2c(C)[nH]c3ccccc23)Cc2ccco2)cc1	0	0	0	0	0	?
Cc1c(C)c(C)c(/C=C/c2ccnc3ccccc23)c(C)c1C	0	-	-	-	0	-
Cc1[nH]n(-c2ccccc2)c(=O)c1/C=N/n1c(C)nc2ccccc2c1=O	0	0	?	0	0	5.6µM
S=c1[nH]nc(Cn2cnc3ccccc32)n1-c1ccccc1Cl	0	89.1µM	0	0	0	0
Cn1cccc1/C=N/NC(=O)c1sc2cc(Cl)ccc2c1Cl	-	0	0.56µM	0	-	0.71µM
CCC(C(=O)NCCC1=CCCCC1)n1nc(C)c2c(C)n(-c3ccccc3)nc2c1=O (centres undefined)	0	0	0	-	0	4.47µM
COc1cccc(-n2c(CN3CCN(c4ccccc4)CC3)nc3ccc([N+](=O)[O-])cc3c2=O)c1	0	28µM	0	0	0	0[10 µM]
COc1cc2c(cc1O)CCN[C@@]21CS[C@H]2c3c(OC(C)=O)c(C)c4c(c3C(COC1=O)N1C2C2c3c(cc(C)c(OC)c3O)CC([C@@H]1O)N2C)OCO4 (some centres undefined)	-	?	0.45µM	-	-	0.14µM
Cc1ccc(C(NC(=O)N2CCOCC2)C(Cl)Cl)cc1F (centres undefined)	0	0	0	0	0	?
CC1(C(=O)CSc2n[nH]c(-c3ccccc3Cl)n2)CCC(=O)O1 (centres undefined)	-	50µM	0	0	-	0
COc1ccc(NC(=O)CCn2cnnn2)cc1	0	-	-	0	0	-
COc1cc(CN(C(=O)COc2ccc(F)cc2)c2ccccn2)cc(OC)c1OC	0	-	-	0	0	-
CCOC(=O)c1c(NC(=O)CCN2CCOCC2)sc(C)c1-c1ccccc1	0	0	0	0	-	0
CSc1ccc(/C=N/n2c(C3CCCCC3)n[nH]c2=S)cc1	0	0	?	-	-	1.58µM
CCc1cc2c(cc3c(=O)n(CCCC(=O)NCc4ccccc4Cl)nc(CC)n32)s1	0	-	-	0	0	-
SMILES	PINK1 expr mod	Sfp inh	Gal4-VP16 FLuc	Epigenetic reg	ClpP mod	RORg inh
NC(=O)c1sc2nc(-c3ccccc3)ccc2c1N	0	0	0	-	0	?
CC1=C(C(N)=O)C(c2ccccc2Br)n2ncnc2N1 (centres undefined)	0	-	-	0	0	-
C[C@@H]1O[C@H]2C3=C(C(=O)[C@H]4O[C@@H]4[C@H]3O)[C@@H]1[C@@H]1[C@@H](C)OC=C3[C@H](O)[C@H]4O[C@@H]4/C(=N\OCc4ccccc4)[C@]312	-	0	0[10 µM]	?	-	0[10 µM]
Cc1ccc(NC(=O)c2cnc(SCC(=O)N3CCCc4ccccc43)n(C)c2=O)cc1	0	-	-	0	0	-
O=C(Nc1ccc(-c2nc3ccccc3o2)cc1)c1ccc(N2CCOCC2)c([N+](=O)[O-])c1	?	0	10µM	0	0	?
CC1=C(c2cccc(Cl)c2)S(=O)(=O)NC1=NCc1ccccc1C	0	-	-	0	0	-
Fc1ccc(Nc2nc(NCc3ccco3)nc3nccnc23)cc1	0	-	-	-	0	-
O=C(N/N=C/C(Br)=C\c1ccccc1)c1ccc2nc[nH]c2c1	0	50µM	7.9µM	0	?	14µM
FC(F)(F)c1cccc(NC(=S)NNC(=S)NCc2ccccc2)c1	0	45µM	?	0	0	?
CCc1c(C(=O)NNC(=S)NCC(C)C)csc1C	?	0	18µM	0	0	1.8µM
Cc1ccc(C)c(NC(=O)CCc2c(C)n(C)c3cc(-c4ccccc4C)nn3c2=O)c1	0	-	-	0	0	-
O=C(CCC(=O)Nc1cccc([N+](=O)[O-])c1)N/N=C/c1cccs1	0	0	0	-	0	0
O/N=C\c1ccc(-c2ccccc2)o1	0	0	0	0	0	0
O=C(COc1ccc2c(c1)C(=O)CC1(CCCCC1)O2)NCc1ccccc1	0	0	0	0	0	0
CC12CCC(/C(=N/O)C1=O)C2(C)C (centres undefined)	-	0	0	-	-	0
Cc1ccc(Cn2c(O)c(N=NC(=S)Nc3ccccc3F)c3ccccc32)cc1	0	0	7.1µM	0	0	4µM
CCc1ccc(-c2cn(C3CCCCC3)c(=S)[nH]2)cc1	0	0	?	0	-	0.708µM
COC(=O)[C@@H]1CCCN1S(=O)(=O)Cc1ccccc1	-	-	-	-	0	-
CCNc1c2c(nc3ccccc13)CC(C)(C)CC2=O	0	0	0	0	0	0
CC(C)N=c1scc(-c2ccco2)n1/N=C/c1ccc(O)c(O)c1	0	?	16µM	0	0	1.4µM
Cc1cncn1CCc1nc2c3ccccc3nc(SCC(=O)Nc3ccccc3F)n2n1	0	-	-	0	0	-
Cc1ncc2c(c1CNS(=O)(=O)N(C)C)CCN(C(=O)/C=C/c1ccccc1Cl)C2	0	-	-	-	-	-
CC(C)c1nn2c(=O)cc(COC(=O)c3ccc(NC(=O)c4ccccc4Cl)cc3)nc2s1	0	-	-	0	0	-
CCCOc1ccc(/C=C/C(=O)Nc2ccc([N+](=O)[O-])cc2)cc1	?	0	0	0	0	?
C/C(N)=C(/C#N)C(=O)CSc1nnnn1-c1ccc(C)cc1C	0	0	12.6µM	0	0	0
C(=N\Nc1nc(N2CCCCCC2)nc(N2CCCCCC2)n1)/c1ccccc1	0	0	?	0	0	8.9µM
O=C(N1CCN(Cc2ccccc2)CC1)C(Cl)(Cl)Cl	0	0	0	0	13µM	0
O=C(NNC(=O)c1ncc(Cl)c(Cl)c1Cl)c1ccc(F)cc1	0	0	5µM	-	0	7.1µM
C=CCn1c(C(c2ccccc2)c2ccccc2)n[nH]c1=S	0	0	7.9µM	0	0	7.9µM
Cc1ncnc2nc[nH]c12	-	-	-	-	0	-

Assay outcomes from PubChem.
